# Results as given in PubChem BioAssay (NCATS).
# Records with an inconclusive call do not appear. Entries that show only a call come without a potency. Values without a mark were called inactive. Calls of active or inactive are those of the source. Calls follow the shape of the dose curve; as a rule, active = well fitted curve in the direction sought with a large enough effect; inconclusive = small, poorly fitted or top-dose-only effect, or another doubt; inactive = no such curve, though single readings can be large; an effect the other way counts as inactive or inconclusive.
# Tests used:
# [1] = qHTS of pediatric cancer cell lines to identify multiple opportunities for drug repurposing: Primary screen for TC32 cells (AID 1347089); also: nearly all actives have a fitted effect of over 60% in size
# Procedure, shortened: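 Measured quantity: luminescence from CellTiter-Glo, reflecting metabolically active TC32 cells following 48 h of compound. Curves came straight from multi-point titrations, with 8 or 11 points in primary and 11 in confirmatory screening.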
# [2] = qHTS of pediatric cancer cell lines to identify multiple opportunities for drug repurposing: Primary screen for DAOY cells (AID 1347090); also: series mostly up to about 46 µM; nearly all actives have a fitted effect of over 55% in size
# Procedure, shortened: (§1)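 Eight- or eleven-point concentration series, 48 h treatment at 37 degrees C in growth media; readout CellTiter-Glo luminescence. Potency and efficacy were taken from the concentration-response curves.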
# [3] = qHTS of pediatric cancer cell lines to identify multiple opportunities for drug repurposing: Primary screen for SJ-GBM2 cells (AID 1347091)
# Procedure, shortened: as §1
# [4] = qHTS of pediatric cancer cell lines to identify multiple opportunities for drug repurposing: Primary screen for A673 cells (AID 1347092); also: nearly all actives have a fitted effect of over 45% in size
# Procedure, shortened: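 Cells are plated, rested 5 h, dosed by pintool, incubated 48 h, then lysed with CellTiter-Glo and read by luminescence. DMSO is the neutral control; bortezomib at 2.3 uM final is the positive control.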
# [5] = qHTS of pediatric cancer cell lines to identify multiple opportunities for drug repurposing: Primary screen for SK-N-MC cells (AID 1347093); also: series mostly up to about 46 µM
# Procedure, shortened: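 Metabolically active cells were quantified by ATP-dependent luminescence (CellTiter-Glo, 15 min at room temperature) following 48 h treatment. Cells had been plated at 500-1,000 per well and settled for 5 h beforehand.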
# [6] = qHTS of pediatric cancer cell lines to identify multiple opportunities for drug repurposing: Primary screen for BT-37 cells (AID 1347094); also: series mostly up to about 57 µM
# Procedure, shortened: (§2)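 Quantitative HTS format: each compound titrated (MIPE 11 points from 0.78 nM, NPC 8 points from 0.59 nM) onto cells plated 5 hours earlier. After 48 h at 37 degrees C, CellTiter-Glo luminescence was recorded.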
# [7] = qHTS of pediatric cancer cell lines to identify multiple opportunities for drug repurposing: Primary screen for U-2 OS cells (AID 1347096); also: nearly all actives have a fitted effect of over 50% in size
# Procedure, shortened: (§3)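 Cells (500-1,000/well) in growth media were settled 5 h at 37 degrees C, then given compounds for 48 h. Viability was read as CellTiter-Glo luminescence. Primary runs used MIPE at 11 points (0.78 nM-46 µM) and NPC at 8 points (0.59 nM-46 µM); follow-ups used 11 points.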
# [8] = qHTS of pediatric cancer cell lines to identify multiple opportunities for drug repurposing: Primary screen for Saos-2 cells (AID 1347097); also: nearly all actives have a fitted effect of over 40% in size
# Procedure, shortened: as §2
# [9] = qHTS of pediatric cancer cell lines to identify multiple opportunities for drug repurposing: Primary screen for SK-N-SH cells (AID 1347098);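 also: DMSO served as neutral control and bortezomib at 2.3 µM as positive control; nearly all actives have a fitted effect of over 65% in size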
# Procedure, shortened: (§4)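 Cells (500-1,000/well) rested 5 h, then received compounds for 48 h; metabolically active cells were measured by CellTiter-Glo luminescence. Final concentrations spanned up to 46 µM (MIPE, 11-point) or 0.59 nM-46 µM (NPC, 8-point) in primary screens, 11-point in follow-ups.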
# [10] = qHTS of pediatric cancer cell lines to identify multiple opportunities for drug repurposing: Primary screen for NB1643 cells (AID 1347099); also: nearly all actives have a fitted effect of over 50% in size
# Procedure, shortened: as §2
# [11] = qHTS of pediatric cancer cell lines to identify multiple opportunities for drug repurposing: Primary screen for LAN-5 cells (AID 1347100)
# Procedure, shortened: as §3
# [12] = qHTS of pediatric cancer cell lines to identify multiple opportunities for drug repurposing: Primary screen for BT-12 cells (AID 1347101); also: nearly all actives have a fitted effect of over 25% in size
# Procedure, shortened: as §4
# [13] = qHTS of pediatric cancer cell lines to identify multiple opportunities for drug repurposing: Primary screen for Rh18 cells (AID 1347102); also: nearly all actives have a fitted effect of over 65% in size
# Procedure, shortened: as §3
# [14] = qHTS of pediatric cancer cell lines to identify multiple opportunities for drug repurposing: Primary screen for OHS-50 cells (AID 1347103); also: nearly all actives have a fitted effect of over 40% in size; also: potency is read from the fitted curve at half-maximal effect
# Procedure, shortened: as §4
# [15] = qHTS of pediatric cancer cell lines to identify multiple opportunities for drug repurposing: Primary screen for RD cells (AID 1347104); also: nearly all actives have a fitted effect of over 55% in size
# Procedure, shortened: as §2
# [16] = qHTS of pediatric cancer cell lines to identify multiple opportunities for drug repurposing: Primary screen for MG 63 (6-TG R) cells (AID 1347105); also: nearly all actives have a fitted effect of over 50% in size
# Procedure, shortened: as §2
# [17] = qHTS of pediatric cancer cell lines to identify multiple opportunities for drug repurposing: Primary screen for control Hh wild type fibroblast cells (AID 1347106);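 also: series mostly up to about 46 µM; a drop in luminescence marks cytotoxicity and a rise apparent proliferation; nearly all actives have a fitted effect of over 55% in size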
# Procedure, shortened: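 Viability after 48 h compound treatment at 37C, 500-1,000 cells/well, read as ATP luminescence with CellTiter-Glo. Primary screens used 11-point (MIPE, 0.78 nM-46 µM) or 8-point (NPC, 0.59 nM-46 µM) final concentrations; follow-up screens used 11-point dilutions.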
# [18] = qHTS of pediatric cancer cell lines to identify multiple opportunities for drug repurposing: Primary screen for NB-EBc1 cells (AID 1347095)
# Procedure, shortened: as §2
Structure (SMILES),Potency [1],Potency [2],Potency [3],Potency [4],Potency [5],Potency [6],Potency [7],Potency [8],Potency [9],Potency [10],Potency [11],Potency [12],Potency [13],Potency [14],Potency [15],Potency [16],Potency [17],Potency [18]
C=CCc1ccc(O)c(OC)c1,inactive,inactive,inactive,inactive,inactive,inactive,inactive,inactive,inactive,inactive,inactive,inactive,inactive,inactive,inactive,inactive,inactive,
CC(=O)CC(c1ccc([N+](=O)[O-])cc1)c1c(O)c2ccccc2oc1=O (stereo not given),inactive,inactive,inactive,inactive,inactive,inactive,,inactive,inactive,inactive,inactive,inactive,inactive,inactive,inactive,inactive,inactive,
CCOC(=O)/C=C(C)/C=C/C=C(C)/C=C/c1c(C)cc(OC)c(C)c1C,inactive,inactive,inactive,inactive,,inactive,inactive,inactive,inactive,inactive,inactive,,inactive,24.6 µM (active),inactive,inactive,inactive,inactive
CC(O)(P(=O)(O)O)P(=O)(O)O,inactive,inactive,inactive,,inactive,inactive,inactive,inactive,inactive,inactive,inactive,inactive,inactive,inactive,inactive,inactive,inactive,inactive
CCCCc1nc(Cl)c(CO)n1Cc1ccc(-c2ccccc2-c2nn[nH]n2)cc1,inactive,inactive,inactive,inactive,,inactive,inactive,inactive,inactive,inactive,inactive,inactive,inactive,inactive,inactive,inactive,inactive,inactive
Cc1onc(-c2c(Cl)cccc2Cl)c1C(=O)N[C@@H]1C(=O)N2[C@@H]1SC(C)(C)[C@@H]2C(=O)O,inactive,inactive,inactive,inactive,inactive,inactive,inactive,inactive,inactive,inactive,inactive,,inactive,inactive,inactive,inactive,inactive,
CCCCCCCCCCCCCCCCCC(=O)OCC(O)CO (stereo not given),inactive,inactive,inactive,inactive,inactive,inactive,,inactive,inactive,inactive,inactive,inactive,inactive,inactive,inactive,inactive,inactive,
Nc1ccc(C(=O)O)cc1,inactive,inactive,inactive,,inactive,inactive,inactive,inactive,inactive,inactive,inactive,inactive,inactive,inactive,inactive,,inactive,inactive
NCCC(O)(P(=O)(O)O)P(=O)(O)O,inactive,inactive,inactive,inactive,inactive,inactive,inactive,inactive,inactive,inactive,inactive,,inactive,inactive,inactive,inactive,inactive,
COc1c2occc2c(OC)c2c(=O)cc(C)oc12,inactive,inactive,inactive,inactive,inactive,inactive,,inactive,inactive,inactive,inactive,inactive,inactive,inactive,inactive,inactive,inactive,
CC(Cc1cccc(C(F)(F)F)c1)NCCOC(=O)c1ccccc1 (stereo not given),inactive,inactive,inactive,inactive,,,inactive,,inactive,inactive,inactive,inactive,inactive,,inactive,inactive,inactive,
C[C@]12CC[C@@H]3c4ccc(O)cc4CC[C@H]3[C@@H]1C[C@@H](O)[C@@H]2O,inactive,inactive,inactive,inactive,inactive,inactive,inactive,inactive,inactive,inactive,inactive,inactive,inactive,,inactive,inactive,inactive,
O=S1(=O)c2cccc3cccc(c23)N1CCCN1CCN(c2ccc(F)cc2)CC1,inactive,inactive,inactive,inactive,,inactive,inactive,inactive,,inactive,,,inactive,,inactive,inactive,inactive,inactive
